One may read the Kd as the concentration at which binding is half-saturated. High values mean lower affinity, low ones higher affinity.

One test deals with T1, Slp1-FL (Drosophila melanogaster, UniProt P32030).
T1 sequence: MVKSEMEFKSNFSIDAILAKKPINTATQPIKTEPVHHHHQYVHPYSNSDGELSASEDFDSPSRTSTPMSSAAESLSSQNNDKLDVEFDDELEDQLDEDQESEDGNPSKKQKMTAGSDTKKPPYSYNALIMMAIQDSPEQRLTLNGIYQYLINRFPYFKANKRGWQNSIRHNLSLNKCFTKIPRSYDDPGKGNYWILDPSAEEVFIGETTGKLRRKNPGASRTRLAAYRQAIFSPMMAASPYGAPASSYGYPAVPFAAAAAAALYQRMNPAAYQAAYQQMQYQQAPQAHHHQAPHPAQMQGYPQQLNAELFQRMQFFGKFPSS
The experiment in a line: FP; 33 mM phosphate pH 7.0, 90 mM NaCl, 0.01% Tween 20, 0.1 mM DTT, 0.5% agarose; room temperature. As to conditions: tags: N-GST (pGEX-6P-1, kept); dsDNA, one strand shown.
As to ACGTGTTTCCACTTA, the binding signal was 15.2 Kd / Kd of best base at the position.

On to ACGTGTTTACACTCA, for which the binding signal is 3.73 Kd / Kd of best base at the position.

Turning to ACGTGATTACACTTA, the binding signal was 19 Kd / Kd of best base at the position.

With ATGTGTTTACACTTA, the binding signal was 1.95 Kd / Kd of best base at the position.

Another test has as its target T2, Gt (Drosophila melanogaster, UniProt P39572 369-448).
T2 sequence: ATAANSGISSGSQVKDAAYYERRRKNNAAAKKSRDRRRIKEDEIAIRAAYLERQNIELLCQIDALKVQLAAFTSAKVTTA
Described as above. Conditions: tags: N-GST (pGEX-6P-1, kept); chain copies: 2; dsDNA, one strand shown.
Regarding AGTACGTAACC, the binding signal is 155 Kd / Kd of best base at the position.

In the case of ATTACCTAACC, the binding signal is 45.8 Kd / Kd of best base at the position.

ATTATGTAACC: the binding signal is 3.81 Kd / Kd of best base at the position.

On to ATTCCGTAACC, for which the binding signal was 1830 Kd / Kd of best base at the position.

On to ATCACGTAACC, for which the binding signal was 40.1 Kd / Kd of best base at the position.

Consider CTTACGTAACC, for which the binding signal is 2.33 Kd / Kd of best base at the position.

For ATTACGTCACC, the binding signal was 5.02 Kd / Kd of best base at the position.

Regarding ATTACGGAACC, the binding signal was 460 Kd / Kd of best base at the position.

With ATTACGTTACC, the binding signal is 518 Kd / Kd of best base at the position.

For the sequence ATTACGTGACC, the binding signal was 18.9 Kd / Kd of best base at the position.

With ATTAAGTAACC, the binding signal is 133 Kd / Kd of best base at the position.

ATTACGTAACC yielded a Kd of about 0.9 nM.

As for ATTTCGTAACC, the binding signal is 177 Kd / Kd of best base at the position.

With ATTACGTAACG, the binding signal is 3.4 Kd / Kd of best base at the position.

As to GTTACGTAACC, the binding signal was 1.09 Kd / Kd of best base at the position.

In the case of ATTACGCAACC, the binding signal is 4.03 Kd / Kd of best base at the position.

For ACTACGTAACC, the binding signal is 121 Kd / Kd of best base at the position.

ATTACGTAAGC: the binding signal was 3.37 Kd / Kd of best base at the position.

In the case of TTTACGTAACC, the binding signal was 6.92 Kd / Kd of best base at the position.

Turning to ATTACGTACCC, the binding signal was 1620 Kd / Kd of best base at the position.

With ATAACGTAACC, the binding signal was 174 Kd / Kd of best base at the position.

As to ATGACGTAACC, the binding signal is 3.59 Kd / Kd of best base at the position.

In the case of ATTACGTAACA, the binding signal is 2.19 Kd / Kd of best base at the position.

On to AATACGTAACC, for which the binding signal was 113 Kd / Kd of best base at the position.

Consider ATTAGGTAACC, for which the binding signal was 56.6 Kd / Kd of best base at the position.

Turning to ATTACGTAGCC, the binding signal was 1020 Kd / Kd of best base at the position.

Take ATTACGTAACT: the binding signal is 4.28 Kd / Kd of best base at the position.

Regarding ATTACGTATCC, the binding signal is 549 Kd / Kd of best base at the position.

ATTACGTAATC: the binding signal is 1.58 Kd / Kd of best base at the position.

For ATTACGAAACC, the binding signal was 316 Kd / Kd of best base at the position.

Turning to ATTACTTAACC, the binding signal is 567 Kd / Kd of best base at the position.

On to ATTACATAACC, for which the binding signal was 3.03 Kd / Kd of best base at the position.

On to ATTGCGTAACC, for which the binding signal is 3.54 Kd / Kd of best base at the position.

Consider ATTACGTAAAC, for which the binding signal is 10.5 Kd / Kd of best base at the position.

The values above are taken from paper PMC5913336, “True equilibrium measurement of transcription factor-DNA binding affinities using automated polarization microscopy”.
